Results as given in the supplement of paper PMC7380943.

How the values were obtained:
[1] = test system: CLZ3 (HCA2 human fibroblast dual HR-NHEJ reporter); assay: NHEJ repair efficiency (GFP+ cells) relative to control (log10 fold); higher = more non-homologous end joining; conditions: 5 µM; doxycycline 0.5 ug/mL
[2] = test system: CLZ3 (HCA2 human fibroblast dual HR-NHEJ reporter); assay: HR repair efficiency (tdTomato+ cells) relative to control (log10 fold); higher = more homologous recombination; conditions: 5 µM; doxycycline 0.5 ug/mL
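Wherever HR repair efficiency (tdTomato+ cells) relative to control is given: compound given one day before doxycycline, which switches on I-SceI endonuclease expression to create double-strand breaks within the integrated reporter.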
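Wherever NHEJ repair efficiency (GFP+ cells) relative to control is given: compound given one day ahead of doxycycline, which switches on I-SceI endonuclease to cut the chromosomally integrated reporter and create DSBs.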

Structure (SMILES)	NHEJ repair efficiency (log10) [1]	HR repair efficiency (log10) [2]
CC(=O)OC(C)C(C)C(=O)OCC12C3CC(C)(C)[C@H](O[C@@H]1C[C@]1(C)C3=CCC3C4(C)CCC(O[C@@H]5O[C@H](C(=O)O)[C@@H](O[C@H]6O[C@H](CO)[C@@H](O)[C@H](O)[C@H]6O)[C@H](O)[C@H]5O[C@@H]5OC[C@@H](O)[C@H](O)[C@H]5O)[C@](C)(CO)C4CCC31C)C2O (some centres undefined) [Sodium Aescinate]	0.101	0.0537
O=C(C=Cc1ccc(O)c(O)c1)O[C@H]1[C@H](O)C[C@](O)(C(=O)O)C[C@H]1OC(=O)C=Cc1ccc(O)c(O)c1 [Isochlorogenic acid C]	0.118	0.0227
Oc1cc(O)c2c(c1)OC(c1ccc(O)c(O)c1)C(OC1(c3ccc(O)c(O)c3)Oc3cc(O)cc(O)c3C(O)C1O)C2 (centres undefined) [Procyanidins]	0.0386	0.123
C[C@H](CCC(=O)NCCS(=O)(=O)O)[C@H]1CC[C@H]2[C@@H]3C[C@H](O)[C@@H]4C[C@H](O)CC[C@]4(C)[C@H]3CC[C@]12C [Taurohyodeoxycholic Acid]	0.0397	0.133
C[C@@H]1CC[C@@]2(NC1)O[C@H]1C[C@H]3[C@@H]4CC=C5C[C@@H](O[C@@H]6O[C@H](CO)[C@H](O)[C@H](O[C@@H]7O[C@H](CO)[C@@H](O)[C@H](O)[C@H]7O)[C@H]6O[C@@H]6O[C@@H](C)[C@H](O)[C@@H](O)[C@H]6O)CC[C@]5(C)[C@H]4CC[C@]3(C)[C@H]1[C@@H]2C [Solasonine]	-0.000957	0.0163
COc1cc2c(cc1OC)[C@@H](Cc1ccc(Oc3cc(C[C@@H]4c5cc(OC)c(OC)cc5CCN4C)ccc3O)cc1)N(C)CC2 [Dauricine]	-0.0332	-0.294
OC[C@H]1O[C@@H](O[C@@H]2OC=C[C@H]3[C@H](O)[C@@H]4O[C@]4(CO)[C@@H]23)[C@H](O)[C@@H](O)[C@@H]1O [Catalpol]	0.0212	0.00259
CC(C)=C1C/C=C(\C)CC/C=C(\C)CC1=O [Germacrone]	0.0003	-0.103
C=C[C@H]1[C@H](O[C@@H]2O[C@H](CO)[C@@H](O)[C@H](O)[C@H]2O)OC=C(C(=O)OC)[C@H]1CC(=O)O [Secoxyloganin]	0.0169	-0.19
C[C@@H]1CC[C@@]2(OC1)O[C@H]1C[C@H]3[C@@H]4CC[C@H]5C[C@@H](O)CC[C@]5(C)[C@H]4CC[C@]3(C)[C@H]1[C@@H]2C [Tigogenin]	0.0196	0.0468
COc1ccc([C@H]2OC[C@H]3[C@@H]2CO[C@H]3c2ccc(O[C@@H]3O[C@H](CO)[C@@H](O)[C@H](O)[C@H]3O)c(OC)c2)cc1OC [Phillyrin]	-0.0633	-0.0538
C=C[C@H]1[C@H](O[C@@H]2O[C@H](CO)[C@@H](O)[C@H](O)[C@H]2O)OC=C2C(=O)OCC[C@]21O [Swertiamarin]	-0.0365	-0.0353
C[C@@H](CC[C@@]1(O)O[C@H]2C[C@H]3[C@@H]4CC[C@@H]5C[C@@H](O[C@@H]6O[C@H](CO)[C@H](O)[C@H](O)[C@H]6O[C@@H]6O[C@H](CO)[C@@H](O)[C@H](O)[C@H]6O)CC[C@]5(C)[C@H]4CC[C@]3(C)[C@H]2[C@@H]1C)CO[C@@H]1O[C@H](CO)[C@@H](O)[C@H](O)[C@H]1O [Timosaponin b- II]	0.192	-0.131
CC(/C=C/C=C(\C)C(=O)O[C@@H]1O[C@H](CO[C@@H]2O[C@H](CO)[C@@H](O)[C@H](O)[C@H]2O)[C@@H](O)[C@H](O)[C@H]1O)=C\C=C\C=C(C)\C=C\C=C(/C)C(=O)O[C@@H]1O[C@H](CO[C@@H]2O[C@H](CO)[C@@H](O)[C@H](O)[C@H]2O)[C@@H](O)[C@H](O)[C@H]1O [Crocin]	-0.0374	0.0109
CC(C)=C1CC[C@@H](C)CC1=O [Pulegone]	0.114	-0.0589
C[C@@]12C[C@@]3(O)O[C@@H](O1)[C@]1(COC(=O)c4ccccc4)[C@@H]3C[C@]12O[C@@H]1O[C@H](COC(=O)c2ccccc2)[C@@H](O)[C@H](O)[C@H]1O [Benzoylpaeoniflorin]	-0.0544	-0.0282
COc1ccc(CCO[C@@H]2O[C@H](CO[C@@H]3OC[C@H](O)[C@H](O)[C@H]3O)[C@@H](OC(=O)/C=C/c3ccc(O)c(OC)c3)[C@H](O[C@@H]3O[C@@H](C)[C@@H](O)[C@@H](O)[C@H]3O)[C@H]2O)cc1O [Angoroside C]	0.0985	0.3
